Molecules are shown by their SMILES. Values joined by “and” are separate entries in the source; they are usually repeats but may differ in a detail not shown here. Identical values can stand only once. The panel holds about 83,000 compounds, 20% with a hit somewhere; the sample as a whole holds those more often.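 How to read the values: 0–100, growth inhibition (40 = 60% inhibited); 0, no net growth; -100 to 0, cell death (-40 = 40% of starting cells died; -100 = all dead).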 A number with no mark means an inactive call. Active and inactive are the calls of the source. Rule for the calls: active = growth percent below 10; inactive = the rest.

Among the test systems are HCT-15 colon; HT29 colon; SNB-75 CNS; SNB-19 CNS; U251 CNS; PC-3 prostate; SK-MEL-5 melanoma; UACC-62 melanoma; LOX IMVI melanoma; SK-MEL-28 melanoma.
Common to all, as to experiment: NCI-60 one-dose screen, 48 h (100 = growth as untreated, 0 = no growth, -100 = all killed)
Holding throughout (conditions): 10 µM unless noted

As to `O=C(/C=C\c1ccccc1)N1c2ccccc2CC1c1c[nH]c2ccccc12` (stereo not given), the growth was 55.7% in the experiment with HCT-15 colon; 21.8% with HT29 colon; 62.4% in the experiment on SNB-75 CNS; 85.8% in the experiment on SNB-19 CNS; 74.1% in the experiment on U251 CNS; 53.6% in the experiment on PC-3 prostate. In addition, the growth is 87.6% with SK-MEL-5 melanoma, 48.9% in the experiment with UACC-62 melanoma, 67.9% with LOX IMVI melanoma and 88.8% in the experiment on SK-MEL-28 melanoma.
For the compound `CNc1ccc2c(c1)c1ccccc1n2C`, the growth in the experiment on HCT-15 colon is 104%; in the experiment on HT29 colon it was 115%; in the experiment with SNB-75 CNS, 98.7%; in the experiment with SNB-19 CNS, 111%; with U251 CNS, 95.9%; in the experiment with PC-3 prostate it was 96%. In addition, the growth in the experiment with SK-MEL-5 melanoma was 101%; in the experiment with UACC-62 melanoma, 100%; in the experiment on LOX IMVI melanoma, 99.9%; in the experiment on SK-MEL-28 melanoma, 117%.
In the case of `O=C(O)C1C2CC3C(OC(=O)C31)C2Br` (stereo not given), the growth in the experiment with HCT-15 colon was 97.3% and 101%; with HT29 colon, 84.9% and 105%; with SNB-75 CNS it was 106% and 80.7%; in the experiment with SNB-19 CNS, 97.3% and 107%; in the experiment on U251 CNS it was 92.3% and 91.1%; in the experiment on PC-3 prostate, 90.4% and 105%. Further, the growth was 103% and 93.2% in the experiment with SK-MEL-5 melanoma; 93.5% and 107% with UACC-62 melanoma; 101% and 95.2% in the experiment on LOX IMVI melanoma; 100% and 103% in the experiment on SK-MEL-28 melanoma.
As for `Nc1ccc(SSc2ccc(N)cc2)cc1`, the growth is 88.6% in the experiment on HCT-15 colon; 112% in the experiment on HT29 colon; 102% in the experiment with SNB-75 CNS; 109% in the experiment with SNB-19 CNS; 76% in the experiment with U251 CNS; 84.8% with PC-3 prostate. Further, the growth was 89.6% in the experiment with SK-MEL-5 melanoma, 91.1% with UACC-62 melanoma, 79.6% in the experiment with LOX IMVI melanoma and 114% with SK-MEL-28 melanoma.
As for `CN(C)C(=O)SC1=C(c2c(Cl)cccc2Cl)C(=O)c2ccccc21`, the growth in the experiment on HCT-15 colon is -22.4% (active); with HT29 colon it was -35.3% (active); in the experiment on SNB-75 CNS it was 49.3%; with SNB-19 CNS, 97.4%; with U251 CNS, 90%; with PC-3 prostate it was 77%. The growth is 40.1% in the experiment on SK-MEL-5 melanoma, 26.7% in the experiment with UACC-62 melanoma, -48% (active) in the experiment on LOX IMVI melanoma and -34.1% (active) in the experiment on SK-MEL-28 melanoma.
`COc1cc(/C=C(/C)C[N+](=O)[O-])ccc1O`: the growth in the experiment on HCT-15 colon is 46.1%; in the experiment on HT29 colon it was 101%; in the experiment with SNB-75 CNS it was 78.4%; with SNB-19 CNS, 97.8%; in the experiment on U251 CNS it was 92%; in the experiment with PC-3 prostate it was 93.8%. The growth in the experiment with SK-MEL-5 melanoma was 101%; in the experiment on UACC-62 melanoma, 83.6%; in the experiment with LOX IMVI melanoma, 47.5%; in the experiment on SK-MEL-28 melanoma it was 54.3%.
In the case of `CN(C)c1ccc(N=Nc2cccc3ccccc23)cc1`, the growth in the experiment with HCT-15 colon is 93.1%; in the experiment on HT29 colon, 93.5%; in the experiment with SNB-75 CNS, 76.4%; in the experiment with SNB-19 CNS it was 100%; in the experiment with U251 CNS, 88.6%; with PC-3 prostate, 75.9%. In addition, the growth with SK-MEL-5 melanoma was 93.9%; in the experiment with UACC-62 melanoma, 84.2%; with LOX IMVI melanoma, 96.3%; in the experiment on SK-MEL-28 melanoma, 103%.
For the compound `CCN(CC)CCOc1ccc(-c2nc3cc(Cl)ccc3s2)cc1`, the growth in the experiment on HCT-15 colon was -71.9% (active); in the experiment on HT29 colon it was -100% (active); in the experiment with SNB-75 CNS it was -0.875% (active); in the experiment on SNB-19 CNS it was 40.7%; in the experiment on U251 CNS, -3.49% (active); in the experiment with PC-3 prostate, 4.44% (active). Further, the growth with SK-MEL-5 melanoma was -38.5% (active); with UACC-62 melanoma, -86.9% (active); in the experiment on LOX IMVI melanoma, -86.5% (active); in the experiment on SK-MEL-28 melanoma, -79.7% (active).
In the case of `O=C(/C=C\c1cc(Br)ccc1O)/C=C/c1cc(Br)ccc1O`, the growth with HCT-15 colon was 0% (active); in the experiment on HT29 colon, -54.2% (active); in the experiment on SNB-75 CNS, -8.46% (active); in the experiment with SNB-19 CNS it was -52.7% (active); in the experiment on U251 CNS it was -82.6% (active); with PC-3 prostate it was -16% (active). Moreover, the growth with SK-MEL-5 melanoma was -87.5% (active); in the experiment on UACC-62 melanoma, -67.5% (active); in the experiment with LOX IMVI melanoma, -95.6% (active); in the experiment with SK-MEL-28 melanoma, -66.9% (active).
Turning to `Nc1ncnc2c1ncn2C1OC(CO)C(O)C1O` (stereo not given), the growth in the experiment with HCT-15 colon was 109% and 33.5% and 105%; in the experiment on HT29 colon it was 109% and 35.6% and 98.4%; with SNB-75 CNS it was 99.1% and 50.2% and 91.3%; in the experiment with SNB-19 CNS, 106% and 67.8% and 100%; in the experiment with U251 CNS, 107% and 92.7% and 104%; in the experiment with PC-3 prostate it was 81.4% and 29.8% and 98.9%. For the same compound, the growth is 107% and 103% and 102% in the experiment on SK-MEL-5 melanoma; 110% and 82.7% and 101% with UACC-62 melanoma; 106% and 57.2% and 94.6% in the experiment on LOX IMVI melanoma; 116% and 124% and 125% in the experiment with SK-MEL-28 melanoma.
For `O=C(Nc1ccccc1)c1cc(Cl)ccc1O`, the growth with HCT-15 colon is 64.1%; in the experiment with HT29 colon, 89%; with SNB-75 CNS it was 64%; with SNB-19 CNS, 41.3%; with U251 CNS it was 59.1%; in the experiment on PC-3 prostate it was 66.5%. Besides, the growth in the experiment on SK-MEL-5 melanoma was 7.81% (active); with UACC-62 melanoma, 34.1%; in the experiment with LOX IMVI melanoma, 79.8%; in the experiment with SK-MEL-28 melanoma, 55.7%.

The values above are taken from PubChem BioAssay (NCI).
